# Data reported in ChEMBL document CHEMBL3988442, “University of Dundee, Small-Polar-MMV Screening Library” (2021).
# Biological target: AMP-activated protein kinase, AMPK (Homo sapiens) (UniProt P54646+O43741+P54619+Q9UGJ0+Q9Y478+Q13131+Q9UGI9)
# Experiment: AMP-dependent Kinase enzyme assay. An in vitro enzyme assay that detects ADP turnover that is directly proportional to AMPK activity. This uses naive AMPK that is activated during the assay with MK-8722
# Assay type: functional
# Parameters: scale not given: direction of the effect not stated beside the values
# Conditions: 30 µM
row,SMILES,Percent Effect [%]
1,COc1ccnc(CNc2nc(C)nc(C)c2C)c1,-6.37
2,CC(C)n1cnnc1CN(C)C(=O)c1cc(COc2ccccc2)[nH]n1,0
3,Cc1cc(CNCC2(O)CCOCC2)ccc1Br,-7.22
4,Cc1nn(C)c(C)c1CCC(=O)NCC1(C(N)=O)CCOCC1,1.16
5,COC(=O)c1ccc(N(C(=O)c2cc(Cl)ccn2)C(C)C)c(C)c1,-4.91
6,CCCN(CCO)S(=O)(=O)c1ccc2[nH]c(=O)[nH]c2c1,-3.64
7,O=C(NCc1nncn1C1CC1)c1ccccc1Oc1cccnc1,-0.563
8,CCc1nnc(CNC(=O)CCC2CCCN(C)C2)s1 (stereo not given),-1.32
9,Cc1ccc(C2(O)CCN(C(=O)CCn3c(C)cccc3=O)CC2)nc1,-22.2
10,CC(NC(=O)NC1CCN(Cc2ccncc2)CC1)c1ccc(F)cc1 (stereo not given),7.79
11,COc1ccc2c(c1)Cc1c-2nc(N)c(C#N)c1C1CCOC1 (stereo not given),-32.8
12,Cc1ccc2nc(C(=O)N3CC(n4nc(C)cc4C)C3)cn2c1,-4.01
13,NC(=O)C1CCN(C(=O)CCSCc2ccccc2)CC1,8.64
14,COc1ccc(C2CN(c3ncccn3)CCN2C(C)=O)cc1 (stereo not given),21.2
15,CCCc1nc(C)cc(N2Cc3cnn(CCO)c3C2)n1,5.18
16,CCCN(CCO)C(=O)c1cc(COc2ccc3c(c2)CCCC3)on1,5.46
17,COc1cc(C)c(S(=O)(=O)CC(=O)N(C)C(C)C)cc1OC,5.04
18,COCC1CCN(C(=O)c2cc(O)nc(CC(C)C)c2)CC1,-1.75
19,CCCc1nnc(N2CCC(N3CCCC(O)C3)CC2)o1 (stereo not given),4.12
20,CC(OCC1CC1)C(=O)Nc1cccc(C(=O)Nc2ccccn2)c1 (stereo not given),23.1
21,CCN(CC)c1ncccc1CNCc1ccc(Cl)s1,-3.79
22,CC(C)c1nnc2n1CCN(Cc1cc(Cl)c3c(c1)OCCO3)C2,11.8
23,COc1ccc(CCCN(C)C(=O)c2cc(Cl)c[nH]2)cc1OC,7.77
24,Cc1cc(N2CCC(n3cc(CN4CCC[C@@H]4CO)nn3)CC2)ccn1,-0.25
25,COCCC(=O)NCCc1nc2cc(-c3ccc(OC)cc3)ncn2n1,20
26,Cc1cnc(Nc2cccc(C3CCCN3Cc3cn(C)nc3C)n2)s1 (stereo not given),21.4
27,COc1ccccc1C(C)(C)NC(=O)c1cc(NC(C)=O)ccc1F,-6.77
28,Cc1nn(CCC(=O)NC2CCCOC2)c(C)c1C (stereo not given),12.2

row,SMILES,Percent Effect [%]
1,Cc1noc(CNc2cc3c(cc2Cl)NC(=O)CO3)n1,1.17
2,Cc1noc(C)c1C(=O)N(C)C(C)c1ccncc1 (stereo not given),-0.736
3,CC(Cc1cccc(F)c1)C(=O)NS(=O)(=O)c1ccc(F)cc1 (stereo not given),0.261
4,CN(C(=O)c1ccccc1N(C)S(C)(=O)=O)c1ccc(C(C)(C)C)cc1,6.59
5,CCc1ccc2nc(C)cc(C(=O)N[C@@H]3CNC[C@H]3O)c2c1,0.636
6,CN(Cc1cccc(-n2cccn2)c1)Cc1c[nH]cn1,-6.63
7,CCc1cc(=O)n(CCNC(=O)Nc2ccc(OC(F)(F)F)cc2)cn1,-3.24
8,CCN(CC)C(=O)N1CCOCC1c1c(C)nn(C)c1C (stereo not given),2.79
9,Cc1nc(C)c(C(=O)N2CCCc3c(F)cccc32)o1,-0.713
10,O=C(NCCn1ccnc1-c1cc2n(n1)CCNC2)c1ccc(F)cc1,1.27
11,O=C1CC[C@@H](C(=O)N2CCC(Cn3cc(C4CCCCC4)nn3)CC2)N1,4.87
12,O=C(Nc1ccc(F)cc1F)NC1(CO)CCOCC1,4.61
13,CNC(=O)c1noc(CN2CC[C@](C)(O)[C@H](C)C2)n1,-4.9
14,CN(CCSc1nncn1CC(F)(F)F)c1ccccc1,8.89
15,CCc1ccc(C(=O)NCC2CCCN2CC)o1 (stereo not given),0.975
16,C[C@@H]1CN(Cc2cc3ccccc3n2C)CC[C@@]1(O)C1CC1,14.8
17,OC1CCCN(Cc2cn(CC3CCN(C4CCSCC4)CC3)nn2)C1 (stereo not given),8.15
18,CCOC(=O)c1n[nH]cc1CN1CCOC(Cc2ccccc2)C1 (stereo not given),-0.201
19,CC(NCC(=O)N1CCc2sccc2C1)c1ccccc1F (stereo not given),10.8
20,CC1(C)Cc2nc(C(C)(C)C)ncc2C(NC(=O)CN)C1 (stereo not given),-5.88
21,Cc1cccc(COc2ccc(C(C)N)cc2)c1 (stereo not given),-5.16
22,CCCSCC(=O)N1CCCC(CO)(CCC)C1 (stereo not given),7
23,Cc1cc(COC(=O)[C@@H]2Cc3ccccc3CN2S(C)(=O)=O)no1,27.9
24,Cc1nc2cc(C3CCOCC3)nn2c(NCC2COCCO2)c1C (stereo not given),1.07
25,Cc1cc(Oc2ccc(NC(=O)C3CC3)cc2)cc(C2CCNCC2)n1,-9.8
26,CN(CCc1ccncc1)Cc1c(C2CCCC2)[nH]c2ncccc12,9.38
27,O=C1CN(C(=O)CC2C(=O)NCCN2CC2CCCCC2)CCN1 (stereo not given),-5.33
